# Screening results deposited in PubChem BioAssay by National Center for Advancing Translational Sciences (NCATS).
# Giardia FBPA inh: qHTS Assay for Inhibitors of Fructose-1,6-bisphosphate Aldolase from Giardia Lamblia; A8B2U2; purified Giardia FBPA; Potency, µM (top dose mostly 59.6 µM), without a hit: top-dose activity, negative = inhibition, actives largely listed as inhibitors; 290,000 tested, 0.71% active; AID 2451, 2010; also: potency is read from the fitted curve at half-maximal effect; nearly all actives have a fitted effect of over 55% in size
# Target sequence (A8B2U2 whole entry, looked up): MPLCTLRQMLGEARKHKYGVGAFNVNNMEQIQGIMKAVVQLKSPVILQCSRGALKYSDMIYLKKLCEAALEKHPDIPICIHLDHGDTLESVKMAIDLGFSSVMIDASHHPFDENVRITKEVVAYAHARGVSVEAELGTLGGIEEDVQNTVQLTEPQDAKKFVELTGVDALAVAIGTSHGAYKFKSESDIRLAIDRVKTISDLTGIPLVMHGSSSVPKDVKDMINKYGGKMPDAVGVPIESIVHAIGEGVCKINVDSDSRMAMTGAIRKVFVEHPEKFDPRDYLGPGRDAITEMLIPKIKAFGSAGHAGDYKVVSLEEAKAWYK
#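 40 nM FBPA preincubated 10 min at RT with compound (up to 57.5 uM final), then substrate plus GAPDH/TPI/NAD/arsenate coupling and diaphorase/resazurin added. Fluorescence read after 20 min at RT, 525/598 nm.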
# FMDV inh: High Throughput Screening for Foot and Mouth Disease Virus Antivirals | FMDV antiviral cell-based qHTS | Potency, µM (doses to about 57.9 µM), inactives show top-dose activity change, negative = inhibition, most hits filed as inhibitors | 410,000 tested, 1.2% active; calls by dose curve; tested in HEK293T cells; also: read-out not given here; potency is read from the fitted curve at half-maximal effect; nearly all actives have a fitted effect of over 45% in size
# HCMV inh: qHTS Assay for inhibitors of the human cytomegalovirus (HCMV). HFF cells, HCMV-luciferase reporter, 72 h; stronger effect = lower value. activity change, negative = inhibition, % at 57.5 µM. 410,000 tested, 4.5% active. AID 1259415, 2018; in the data active = activity change below about -60%; inconclusive = no clear call, values can overlap the other calls; inactive = above about -39%
#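 Cell-based, HFFs, 1000 cells/well, 16 h 37C; cpds in DMSO + HCMV-luc, MOI 1 PFU/cell; 72 h 37C; OneGlo luminescence after 5 min RT; norm. to buffer vs Salinomycin 10uM.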
# LASV entry inh: qHTS for Inhibitors of binding or entry into cells for Lassa Virus; 300,000 tested, 1.2% active; Potency, µM (top dose mostly 37.9 µM), without a hit: at the highest dose activity change, negative = inhibition, usual class: inhibitors; AID 540256, 2011; Lassa virus pseudotype entry inhibition, cell reporter; calls by dose curve; tested in HEK293 cells; also: potency is read from the fitted curve at half-maximal effect; nearly all actives have a fitted effect of over 50% in size
# Marburg entry inh: qHTS for inhibitors of binding or entry into cells for Marburg Virus | Marburg virus pseudotyped entry inhibition, cell reporter | Potency, µM (titrated, usually from 37.8 µM), without a hit: at the highest dose activity change, negative = inhibition, most hits filed as inhibitors | 300,000 tested, 1.8% active; calls by dose curve; tested in HEK293 cells; also: potency is read from the fitted curve at half-maximal effect
# HCV inhibitor: qHTS Assay for Inhibitors of Hepatitis C Virus (HCV). Huh7.5.1 HCVcc-Cre infection, luciferase reporter, 44 h. Potency, µM (doses to about 41.8 µM), for the others: at the top dose activity change, negative = inhibition, actives largely listed as inhibitors. 340,000 tested, 3.4% active. AID 651820, 2012; also: potency is read from the fitted curve at half-maximal effect
#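 Infectious HCVcc-Cre (~0.5 moi) was added to cells just after compound, with cells seeded 4 h earlier at 1,000 per well. Luciferase activity after 44 h culture reported infection; substrate was incubated 15 min at room temperature before reading.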
# Starred values were filed as active, the others as inactive; ? = inconclusive; · = not tested or not shown; [ ] = dose if it differs, or a comment. Shown are actives, neighbours in structure and some others; about 8.3% of the full set was active somewhere. Unless noted, calls follow the shape of the dose curve; as a rule, active = well fitted curve in the direction sought with a large enough effect; inconclusive = small, poorly fitted or top-dose-only effect, or another doubt; inactive = no such curve, though single readings can be large; an effect the other way counts as inactive or inconclusive. % is scaled to controls: 0 for no effect and ±100 for the full control effect.
SMILES,Giardia FBPA inh,FMDV inh,HCMV inh,LASV entry inh,Marburg entry inh,HCV inhibitor
Clc1cccc(-c2nc(-c3ccccn3)no2)c1,0%,?,-8,1.8µM*,?,-25%
O=c1onc(-c2ccccc2)n1Cc1ccc([N+](=O)[O-])cc1,·,-11%,-75*,·,·,·
COc1ccc(-c2cn3nc(N4CCCC(C(=O)NCc5ccccc5OC)C4)sc3n2)cc1 (stereo unspecified),·,30%,0,9%[46.1 µM],·,·
O=C(COC(=O)c1ccc([N+](=O)[O-])o1)Nc1ccc(N2CCOCC2)cc1,·,0%,32,·,·,3%
CCNC(=O)N1CCN(CCCC(c2ccc(F)cc2)c2ccc(F)cc2)CC1,-1%,?,-79*,?,10µM*,?
C=C1[C@@H](O)[C@H](Cc2ccccc2)N(Cc2ccccc2Br)S1(=O)=O,·,18µM*,33,·,·,23%[8.37 µM]
CN1CCCN(C(=O)[C@@H]2C[C@@H](Sc3nc4ccccc4[nH]3)CN2Cc2ccc(-c3ccccc3)cc2)CC1,·,-4%,·,·,·,·
CCOC(=O)C1=C(CC)Nc2ccccc2N=C1NC(=O)CCNC(C)=O,1%,0%,-36,2.8µM*,3%,13%
C[C@@H]1NS(=O)(=O)c2c(F)cccc2O[C@@H]1c1ccccc1,·,·,-4,·,·,·
NC(=O)c1c(NC(=O)c2nc(SCc3ccccc3F)ncc2Cl)sc2c1CCCC2,·,-23%,9,4%[46.1 µM],23%[46.1 µM],·
Cc1cc(C(=O)OCC(=O)Nc2nc(-c3ccccc3)cs2)c(C)o1,2%,-18%,-101*,?,-3%,?
O=C(N/N=C/c1ccc(-c2ccccc2[N+](=O)[O-])o1)[C@H]1C[C@@H]1c1ccccc1,?,14%,?,0.82µM*,?,?
N/C(CCS(=O)(=O)c1ccc(Cl)cc1)=N\OC(=O)c1ccccc1C(F)(F)F,-1%,-23%,-11,22µM*,?,?
CCc1cccc(NC(=O)CSc2ncc3c(n2)-c2ccc(Cl)cc2N(Cc2ccccc2)S3(=O)=O)c1,·,-6%,-3,19%[46.1 µM],·,·
O=C1CN(S(=O)(=O)Cc2ccccc2)C[C@H]2[C@H](c3ccc(Br)cc3)[C@H](CO)N12,·,·,-1,·,·,·
CCCCCCCOC(=O)C1=C(C)Nc2ncnn2C1c1cccs1 (stereo unspecified),0%,?,-17,13µM*,?,?
CCC(=O)C1=C(c2ccc(Cl)cc2)N(C(=O)CC)n2c(C)nnc2S1,·,0%,-99*,0%[46.1 µM],·,·
O=C(CSc1nnc(Cn2nnc3ccccc32)o1)Nc1cccc(Cl)c1,0%,9%,36,-5%,29%,17%
Cc1cccc(C)c1OCc1nc2c3cnn(-c4cccc(F)c4)c3ncn2n1,·,-4%,10,21%[46.1 µM],15%[46.1 µM],·
CCCCN(Cc1cc2cc(C)ccc2[nH]c1=O)C(=O)c1cccc(Cl)c1,·,-20%,-16,-11%[46.1 µM],21%[46.1 µM],·
CCCCN=CC1=C(O)CC(c2ccccc2)CC1=O (stereo unspecified),4%,5%,-62*,-24%,?,23%
CN(C(=O)COC(=O)/C=C/c1cccc([N+](=O)[O-])c1)C1CCS(=O)(=O)C1 (stereo unspecified),2%,-13%,-32,-12%,3.5µM*,-6%
COCc1cc(C)nc2sc3c(c12)NC(c1ccc(O)cc1)N(c1ccc(OC)cc1)C3=O (stereo unspecified),·,-9%,-21,?,?,·
CCOC(=O)C1=C([Si](C)(C)C)c2ccccc2N(S(=O)(=O)C(F)(F)F)C1C(=O)OCC (stereo unspecified),-12%,·,·,·,·,·
C#CCCCON=C1C[C@@H](O)[C@H](O)[C@H]2[C@@H]3C(=O)N(Cc4ccc5c(c4)OCO5)C(=O)[C@@H]3CC[C@@H]12,·,·,·,·,-7%[14.2 µM],·
C=CCn1c(N2CCN(c3ccc(OC)cc3)CC2)nc2c1c(=O)n(C)c(=O)n2C,1%,28µM*,-21,?,?,?
C[C@]12C[C@H](O)CC(CO)(CO)C1[C@H](O)C[C@@]13CC4[C@@H](CC12)[C@@]4(C)C3 (stereo partly specified),3%,-18%,·,·,·,·
COCCNC(=O)C1CCCN(C(=O)c2cc(-c3cccs3)oc2C)CC1 (stereo unspecified),·,-21%,-67*,·,·,·
CCCCNc1cccc2c1S(=O)(=O)N[C@@H](CC(C)C)CO2,·,·,8,·,?,·
COC(=O)C[C@H]1C[C@@H]2c3cc(NS(=O)(=O)c4cccc(OC)c4)ccc3O[C@@H]2[C@@H](CO)O1,·,2%,-22,·,·,·
